Pf growth 96h = inhibits malaria parasite growth, 96 h; P. falciparum luciferase reporter growth, 96 h; 320,000 tested, 6.9% active; Potency, µM (doses to about 28.7 µM), without a hit: top-dose activity change, negative = inhibition, actives largely listed as inhibitors; also: potency is read from the fitted curve at half-maximal effect; % is scaled to controls: 0 for no effect and ±100 for the full control effect
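Readout is luminescence from an integrated firefly luciferase in P. falciparum. Red cells, 2% hematocrit and 0.05% parasitemia final, were cultured with compound through two parasite generations (96 hours) at 37 C, 5% CO2.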
Shiga inhibitor = Shiga toxin inhibition; AID 2315; 290,000 tested, 9.2% active; inhibition, % at 38.7 µM; Vero cells, Shiga toxin protein synthesis inhibition reporter; in the data active = inhibition mostly above about 28%, no sharp cut-off; inactive = mostly below about 43%; also: 0% is about no effect
Pf growth 48h = P. falciparum growth inhibition at 48 hours (one generation); AID 504832; P. falciparum luciferase growth in erythrocytes, 48 h; Potency, µM (titrated, usually from 28.7 µM), for inactives: at the highest dose activity change, negative = inhibition, hits mostly inhibitors; 310,000 tested, 5.9% active; also: potency is read from the fitted curve at half-maximal effect; % is scaled to controls: 0 for no effect and ±100 for the full control effect
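Luciferase-expressing parasites in RBCs, 2% Hct / 0.1% parasitemia final; RPMI 1640 + 0.5% Albumax; 37 C, 5% CO2, one generation; luminescence read-out, lower signal = inhibition.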
NS1 inh = influenza NS1 inhibition; 270,000 tested, 0.4% active; AID 2326; Potency, µM (top dose mostly 46.1 µM), inactives show at the top dose activity, positive = more growth; calls by dose curve; also: potency is read from the fitted curve at half-maximal effect; actives are rising curves; nearly all actives have a fitted effect of over 50% in size
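Growth recovery, yeast-based: influenza A NS1 expressed in S. cerevisiae causes slow growth, and suppressors are detected by OD600. The parent strain without NS1 is used as positive control.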
CHX counter = counter-screen for Shiga toxin inhibitors: cycloheximide protein synthesis inhibition. max response, %. 300,000 tested, 12% active. AID 2314. cell reporter, cycloheximide protein synthesis inhibition counterscreen; in the data active = max response mostly above about 13%, no sharp cut-off; inactive = mostly below about 14%; also: read at 38.3 µM for the half of the compounds with a filed dose; 0% is about no effect
Active calls of the source: *; ? = inconclusive; nt = not tested or not shown. The list is not random: actives were taken first. Their share in the collection is about 21%. Unless noted, calls follow the shape of the dose curve; as a rule, active = well fitted inhibition curve with a large enough effect; inconclusive = small, poorly fitted or top-dose-only effect, or another doubt; inactive = no such curve, though single readings can be large or run the other way.

SMILES | Pf growth 96h | Shiga inhibitor | Pf growth 48h | NS1 inh | CHX counter
N#CCC(=O)Nc1ccc(C(=O)OCc2ccccc2Oc2ccccc2)cc1 | ? | -6 | 10µM* | 0% | -5
CCOC(=O)CC(NC(=O)CCS(=O)(=O)c1ccc2c(c1)n(C)c(=O)c(=O)n2C)c1ccc(C)cc1 (centres undefined) | ? | -3 | 10% | -5% | -12
CCOC(=O)C1CCN(C(=S)NC(=O)c2cccs2)CC1 | 2% | 47 | ? | 0% | 29*
Cc1cc(C)nc(Oc2ccc(Br)cc2)n1 | 28% | -1 | 46% | 5% | 3
CCn1c(/C=C/N(C(C)=O)c2ccccc2)[n+](CC)c2ccc(Cl)cc21 | 38% | -13 | 2.1µM* | 1% | -5
O=C(CN1CCN(Cc2ccc(F)cc2)CC1)NCc1ccccc1 | -10% | -4 | -1% | 7% | -1
COc1ccccc1NS(=O)(=O)c1cccc(C(=O)N2CCCCCC2)c1 | -23% | nt | ? | nt | nt
Clc1ccc(C(c2nnnn2C2CCCCC2)N(Cc2cccnc2)Cc2ccco2)cc1 (centres undefined) | ? | 11 | ? | -52% | 0
COc1ccc(N(C)C(=O)c2oc(=O)c3ccccc3c2-c2ccc(C)cc2)c(OC)c1 | ? | -9 | ? | -1% | 2
COc1ccc(C(=S)N2CCCC2)cc1OC | -2% | 14 | nt | 0% | -1
CCC(=O)Nc1ccc(Cl)c(NC(=O)c2cccc(OC)c2)c1 | 14% | 2 | -6% | 2% | -2
COc1ccc(CCNC(=O)Cc2nn(C)c(=O)c3ccccc23)cc1OC | -3% | -4 | -2% | 8% | -1
CN(Cc1ccccc1F)C(=O)c1ccc2c(=O)n3c(nc2c1)CCC3 | -1% | nt | ? | nt | nt
CCCOc1ccc(C(=O)OCC(=O)NCCc2ccc(OCC)c(OCC)c2)cc1OC | 13µM* | 23 | ? | 11% | 9
CC(C)(C)NS(=O)(=O)c1ccc(NC(=O)C2CCCCC2)cc1 | -4% | 24 | -17% | -2% | 9
O=C(NNC(=O)[C@@H]1CCCC[C@@H]1C(=O)O)c1cccs1 | -21% | 58* | 14% | 3% | 29*
CN(C)C(=S)SCC(=O)Nc1ccc(Cl)cc1Cl | 17% | 110* | 20% | -22% | 24*
CCOC(=O)Cc1csc(NC(=O)COc2cc(C)cc(C)c2)n1 | 43% | 9 | -2% | 1% | -3
Cc1ccc(Cc2nc(-c3cccnc3)no2)cc1 | -25% | 111* | 41% | -11% | 34*
Cc1cc(C)cc(NC(=O)C(OC(=O)c2ccc(NC(=O)CC#N)cc2)c2ccccc2)c1 (centres undefined) | 10µM* | nt | 10µM* | nt | nt
CC(=O)Nc1ccc(N/C=C/C(=O)c2ccc(C)cc2)cc1 | ? | 55* | 78% | 28% | 27*
Cc1ccc([N+](=O)[O-])cc1S(=O)(=O)Nc1ccc(C(=O)NCc2ccccn2)cc1 | -9% | nt | ? | nt | nt
Cc1ccc(NC(=O)C(=O)Nc2ccc(C)cn2)nc1 | ? | 85* | 84% | nt | 50*
CCCC(=O)NC(NC(=S)Nc1ccc(N=Nc2ccccc2)cc1)C(Cl)(Cl)Cl (centres undefined) | 49% | 39* | ? | 4% | 35*
O=c1c(Cl)c(O)c2cccc3c4ccccc4n1c23 | 51% | -11 | -19% | -30% | -1
CCCC(=O)NC1CCCc2c1cnn2-c1ccc(C)c(C)c1 (centres undefined) | 3.3µM* | 27 | 7% | -18% | 20*
COc1ccc(CNC(=O)CCC(=O)c2ccccc2)cc1 | -28% | nt | 15µM* | nt | nt

Screening data as filed in PubChem BioAssay.
